Reference: PubChem BioAssay (NCI)
Several values for one entry are separate records, joined by “and”; a condition that tells them apart may be missing. Equal entries are not always repeated. This is part of a sample that, as a whole, favours compounds with a hit. Of some 83,000 tested, about 20% had one in any assay.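 Compound tested at a single concentration for 48 hours in 96-well plates; a percent growth value below 10 was scored as active.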 Activity calls are given as the source filed them.

Key:
Experiment in all cases: NCI-60 one-dose screen, 48 h (100 = growth as untreated, 0 = no growth, -100 = all killed)
Conditions in all cases: 10 µM unless noted
NCI-H23 lung = tested on: NCI-H23 lung
NCI-H226 lung = tested on: NCI-H226 lung
NCI-H322M lung = tested on: NCI-H322M lung
HOP-62 NSCLC = tested on: HOP-62 NSCLC
NCI-H460 lung = tested on: NCI-H460 lung
HOP-92 NSCLC = tested on: HOP-92 NSCLC
NCI-H522 lung = tested on: NCI-H522 lung
A549/ATCC NSCLC = tested on: A549/ATCC NSCLC
786-0 renal = tested on: 786-0 renal
COLO 205 colon = tested on: COLO 205 colon
DU-145 prostate = tested on: DU-145 prostate
K-562 leukemia = tested on: K-562 leukemia
MALME-3M melanoma = tested on: MALME-3M melanoma
MDA-MB-231 breast = tested on: MDA-MB-231 breast
RXF 393 renal = tested on: RXF 393 renal
SF-268 CNS = tested on: SF-268 CNS
SF-295 CNS = tested on: SF-295 CNS
SF-539 CNS = tested on: SF-539 CNS
UACC-257 melanoma = tested on: UACC-257 melanoma
M14 melanoma = tested on: M14 melanoma

Measured: growth

O=C(Oc1cccc(OC(=O)c2ccccc2)c1)c1ccccc1
inactive: NCI-H23 lung 94.6% and 106% | NCI-H226 lung 102% and 100% | NCI-H322M lung 101% and 97.8% | HOP-62 NSCLC 90.5% and 90% | NCI-H460 lung 107% and 94.2% | HOP-92 NSCLC 73.7% and 88.5% | NCI-H522 lung 108% | A549/ATCC NSCLC 57.7% and 98.9% | 786-0 renal 90% and 95.8% | COLO 205 colon 101% and 104% | DU-145 prostate 111% and 105% | K-562 leukemia 79.3% and 88.5% | MALME-3M melanoma 119% and 110% | MDA-MB-231 breast 96.2% and 107% | RXF 393 renal 121% | SF-268 CNS 92% and 94.7% | SF-295 CNS 103% and 99% | SF-539 CNS 96.8% and 96.1% | UACC-257 melanoma 111% | M14 melanoma 116% and 99.4%

O=C(Nc1ccc([N+](=O)[O-])cc1Cl)c1cc(Cl)ccc1O
3.36% (active) and 12.4% (inactive): K-562 leukemia
2.95% (active) and 18.5% (inactive): A549/ATCC NSCLC
3.92% (active) and 17.7% (inactive): DU-145 prostate
5.52% (active) and 16.4% (inactive): SF-268 CNS
active: NCI-H23 lung -37.1% and -43.6% | NCI-H226 lung -11.4% and -4.59% | NCI-H322M lung -0.032% and -21.1% | HOP-62 NSCLC 4.95% and 9.98% | NCI-H460 lung 0.171% and -3.23% | HOP-92 NSCLC -24.7% and -11.7% | NCI-H522 lung -34.6% and -12.1% | 786-0 renal -34.7% and -36.2% | COLO 205 colon -65.9% and -43.8% | MALME-3M melanoma -8.09% and -27.3% | MDA-MB-231 breast -43.3% and -31.2% | RXF 393 renal -27.4% and -21.6% | SF-295 CNS -56.8% and -57.8% | SF-539 CNS -16.5% and 4.67% | UACC-257 melanoma -34.2% and 3.09% | M14 melanoma -24.1% and -34.4%

O=C(O)CCCCc1ccc([N+](=O)[O-])cc1
inactive: NCI-H23 lung 99.6% and 101% | NCI-H226 lung 120% and 108% | NCI-H322M lung 112% and 96.7% | HOP-62 NSCLC 103% | NCI-H460 lung 96.1% and 120% | HOP-92 NSCLC 77.5% and 83.8% | NCI-H522 lung 91.7% and 103% | A549/ATCC NSCLC 97.6% and 102% | 786-0 renal 102% and 96.1% | COLO 205 colon 115% and 113% | DU-145 prostate 106% and 114% | K-562 leukemia 83.7% and 103% | MALME-3M melanoma 102% and 106% | MDA-MB-231 breast 112% and 95% | RXF 393 renal 116% and 148% | SF-268 CNS 98.9% and 115% | SF-295 CNS 113% | SF-539 CNS 94.3% and 102% | UACC-257 melanoma 125% and 97.8% | M14 melanoma 102% and 104%

C#CCN(C)Cc1ccccc1
inactive: NCI-H23 lung 106% and 104% | NCI-H226 lung 91.6% and 95.2% | NCI-H322M lung 99.3% and 450% | HOP-62 NSCLC 93.5% and 89.6% | NCI-H460 lung 110% and 104% | HOP-92 NSCLC 100% | NCI-H522 lung 100% and 92.5% | A549/ATCC NSCLC 102% and 101% | 786-0 renal 95.5% and 70.4% | COLO 205 colon 108% and 122% | DU-145 prostate 111% | K-562 leukemia 95.9% and 94.2% | MALME-3M melanoma 100% and 305% | MDA-MB-231 breast 106% and 89.6% | RXF 393 renal 114% and 96.6% | SF-268 CNS 107% and 99.5% | SF-295 CNS 108% and 98.1% | SF-539 CNS 97.8% | UACC-257 melanoma 105% | M14 melanoma 97.3% and 96.8%

Cc1ccc(S(=O)(=O)Nc2ccc3cc([N+](=O)[O-])ccc3c2[N+](=O)[O-])cc1
inactive: NCI-H23 lung 65.7% and 92.6% | NCI-H226 lung 67.6% and 95.5% | NCI-H322M lung 93% and 93.1% | HOP-62 NSCLC 92.7% and 95% | NCI-H460 lung 76.4% and 91.3% | NCI-H522 lung 54.6% and 85.3% | A549/ATCC NSCLC 77.7% and 91.2% | 786-0 renal 72.2% and 85.9% | COLO 205 colon 106% and 96.6% | DU-145 prostate 90.9% and 106% | K-562 leukemia 81.8% and 29% | MALME-3M melanoma 62.6% and 90.9% | MDA-MB-231 breast 98.8% and 95.1% | RXF 393 renal 93.2% and 102% | SF-268 CNS 81.8% and 94.8% | SF-295 CNS 38.9% and 53.1% | SF-539 CNS 89.8% and 111% | UACC-257 melanoma 82.3% and 97% | M14 melanoma 95.5% and 95%
27.9% (inactive) and -8.68% (active): HOP-92 NSCLC

ClC/C=C/CSc1ncnc2nc[nH]c12
inactive: NCI-H23 lung 101% and 102% | NCI-H226 lung 98.9% and 123% | NCI-H322M lung 110% | HOP-62 NSCLC 91.9% and 108% | NCI-H460 lung 105% and 106% | HOP-92 NSCLC 104% | NCI-H522 lung 102% and 77.3% | A549/ATCC NSCLC 101% and 104% | 786-0 renal 106% and 102% | COLO 205 colon 109% and 116% | DU-145 prostate 110% and 116% | K-562 leukemia 82.1% and 73.3% | MALME-3M melanoma 116% and 95.9% | MDA-MB-231 breast 109% and 96.3% | RXF 393 renal 109% and 141% | SF-268 CNS 103% and 119% | SF-295 CNS 101% and 117% | SF-539 CNS 101% and 103% | UACC-257 melanoma 118% and 104% | M14 melanoma 104% and 103%

Nc1n[nH]c(=S)n1-c1ccc(Cl)cc1
inactive: NCI-H23 lung 95.9% | NCI-H226 lung 93.9% | NCI-H322M lung 98.7% | HOP-62 NSCLC 94.5% | NCI-H460 lung 99.6% | HOP-92 NSCLC 85.9% | NCI-H522 lung 97.2% | A549/ATCC NSCLC 100% | 786-0 renal 93.7% | COLO 205 colon 117% | DU-145 prostate 108% | K-562 leukemia 102% | MALME-3M melanoma 102% | MDA-MB-231 breast 112% | RXF 393 renal 96.7% | SF-268 CNS 100% | SF-295 CNS 148% | SF-539 CNS 93% | UACC-257 melanoma 93.5% | M14 melanoma 101%

CC(=O)NC(Cc1ccccc1)C(=O)Oc1ccc2ccccc2c1 (stereo not given)
inactive: NCI-H23 lung 95.9% and 86.5% | NCI-H226 lung 101% and 106% | NCI-H322M lung 124% and 108% | HOP-62 NSCLC 96.9% and 94.7% | NCI-H460 lung 106% and 107% | HOP-92 NSCLC 78% and 84.9% | NCI-H522 lung 98.2% | A549/ATCC NSCLC 94.7% and 102% | 786-0 renal 110% | COLO 205 colon 93.3% and 105% | DU-145 prostate 107% and 109% | K-562 leukemia 106% and 113% | MALME-3M melanoma 109% | MDA-MB-231 breast 104% and 103% | RXF 393 renal 113% and 115% | SF-268 CNS 100% | SF-295 CNS 113% | SF-539 CNS 91.6% and 90% | UACC-257 melanoma 104% and 116% | M14 melanoma 109% and 118%
